37 targets from the supplement of paper PMC11006884 can be followed below.

About 6,500 targets were measured; listed, in parts, are those with a hit and a random draw of the rest. About 2% of all pairs of compound and target were hits. A number with no mark means an inactive call.

UniProt P52701, sequence (P52701 whole entry, looked up): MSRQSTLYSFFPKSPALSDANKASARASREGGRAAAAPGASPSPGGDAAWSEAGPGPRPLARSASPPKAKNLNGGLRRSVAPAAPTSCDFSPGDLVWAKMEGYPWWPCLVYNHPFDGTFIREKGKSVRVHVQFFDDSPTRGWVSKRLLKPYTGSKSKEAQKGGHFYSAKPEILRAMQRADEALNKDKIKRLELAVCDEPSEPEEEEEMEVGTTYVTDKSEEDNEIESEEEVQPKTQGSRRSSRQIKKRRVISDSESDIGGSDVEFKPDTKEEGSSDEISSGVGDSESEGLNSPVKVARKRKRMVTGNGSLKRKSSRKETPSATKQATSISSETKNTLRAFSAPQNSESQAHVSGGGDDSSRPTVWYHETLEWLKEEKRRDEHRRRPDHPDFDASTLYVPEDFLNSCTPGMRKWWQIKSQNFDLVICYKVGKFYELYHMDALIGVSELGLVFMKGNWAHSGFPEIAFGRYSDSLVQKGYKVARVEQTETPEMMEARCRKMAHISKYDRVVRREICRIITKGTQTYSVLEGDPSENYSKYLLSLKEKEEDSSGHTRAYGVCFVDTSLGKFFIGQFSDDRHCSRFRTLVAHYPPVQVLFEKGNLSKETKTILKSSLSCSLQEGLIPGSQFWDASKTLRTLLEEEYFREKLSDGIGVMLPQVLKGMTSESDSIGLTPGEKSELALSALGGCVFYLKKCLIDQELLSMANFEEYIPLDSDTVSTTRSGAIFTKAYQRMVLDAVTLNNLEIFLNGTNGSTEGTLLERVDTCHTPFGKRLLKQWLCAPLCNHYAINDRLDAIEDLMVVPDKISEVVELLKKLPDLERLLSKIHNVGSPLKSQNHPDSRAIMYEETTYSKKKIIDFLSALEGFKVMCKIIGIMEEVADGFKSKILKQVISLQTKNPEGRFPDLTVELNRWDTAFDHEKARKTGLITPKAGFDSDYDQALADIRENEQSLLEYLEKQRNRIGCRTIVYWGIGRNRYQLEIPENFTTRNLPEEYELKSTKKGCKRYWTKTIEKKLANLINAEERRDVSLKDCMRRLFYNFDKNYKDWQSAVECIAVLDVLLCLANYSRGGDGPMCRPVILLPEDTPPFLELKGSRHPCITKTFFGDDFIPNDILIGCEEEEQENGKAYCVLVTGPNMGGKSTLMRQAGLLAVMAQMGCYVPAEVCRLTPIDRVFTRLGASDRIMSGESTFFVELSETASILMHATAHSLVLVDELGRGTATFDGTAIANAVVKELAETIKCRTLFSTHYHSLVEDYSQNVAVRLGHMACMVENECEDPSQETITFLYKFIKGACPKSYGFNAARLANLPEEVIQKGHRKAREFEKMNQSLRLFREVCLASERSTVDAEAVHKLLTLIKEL
UniProt P49792, sequence (P49792 whole entry, looked up): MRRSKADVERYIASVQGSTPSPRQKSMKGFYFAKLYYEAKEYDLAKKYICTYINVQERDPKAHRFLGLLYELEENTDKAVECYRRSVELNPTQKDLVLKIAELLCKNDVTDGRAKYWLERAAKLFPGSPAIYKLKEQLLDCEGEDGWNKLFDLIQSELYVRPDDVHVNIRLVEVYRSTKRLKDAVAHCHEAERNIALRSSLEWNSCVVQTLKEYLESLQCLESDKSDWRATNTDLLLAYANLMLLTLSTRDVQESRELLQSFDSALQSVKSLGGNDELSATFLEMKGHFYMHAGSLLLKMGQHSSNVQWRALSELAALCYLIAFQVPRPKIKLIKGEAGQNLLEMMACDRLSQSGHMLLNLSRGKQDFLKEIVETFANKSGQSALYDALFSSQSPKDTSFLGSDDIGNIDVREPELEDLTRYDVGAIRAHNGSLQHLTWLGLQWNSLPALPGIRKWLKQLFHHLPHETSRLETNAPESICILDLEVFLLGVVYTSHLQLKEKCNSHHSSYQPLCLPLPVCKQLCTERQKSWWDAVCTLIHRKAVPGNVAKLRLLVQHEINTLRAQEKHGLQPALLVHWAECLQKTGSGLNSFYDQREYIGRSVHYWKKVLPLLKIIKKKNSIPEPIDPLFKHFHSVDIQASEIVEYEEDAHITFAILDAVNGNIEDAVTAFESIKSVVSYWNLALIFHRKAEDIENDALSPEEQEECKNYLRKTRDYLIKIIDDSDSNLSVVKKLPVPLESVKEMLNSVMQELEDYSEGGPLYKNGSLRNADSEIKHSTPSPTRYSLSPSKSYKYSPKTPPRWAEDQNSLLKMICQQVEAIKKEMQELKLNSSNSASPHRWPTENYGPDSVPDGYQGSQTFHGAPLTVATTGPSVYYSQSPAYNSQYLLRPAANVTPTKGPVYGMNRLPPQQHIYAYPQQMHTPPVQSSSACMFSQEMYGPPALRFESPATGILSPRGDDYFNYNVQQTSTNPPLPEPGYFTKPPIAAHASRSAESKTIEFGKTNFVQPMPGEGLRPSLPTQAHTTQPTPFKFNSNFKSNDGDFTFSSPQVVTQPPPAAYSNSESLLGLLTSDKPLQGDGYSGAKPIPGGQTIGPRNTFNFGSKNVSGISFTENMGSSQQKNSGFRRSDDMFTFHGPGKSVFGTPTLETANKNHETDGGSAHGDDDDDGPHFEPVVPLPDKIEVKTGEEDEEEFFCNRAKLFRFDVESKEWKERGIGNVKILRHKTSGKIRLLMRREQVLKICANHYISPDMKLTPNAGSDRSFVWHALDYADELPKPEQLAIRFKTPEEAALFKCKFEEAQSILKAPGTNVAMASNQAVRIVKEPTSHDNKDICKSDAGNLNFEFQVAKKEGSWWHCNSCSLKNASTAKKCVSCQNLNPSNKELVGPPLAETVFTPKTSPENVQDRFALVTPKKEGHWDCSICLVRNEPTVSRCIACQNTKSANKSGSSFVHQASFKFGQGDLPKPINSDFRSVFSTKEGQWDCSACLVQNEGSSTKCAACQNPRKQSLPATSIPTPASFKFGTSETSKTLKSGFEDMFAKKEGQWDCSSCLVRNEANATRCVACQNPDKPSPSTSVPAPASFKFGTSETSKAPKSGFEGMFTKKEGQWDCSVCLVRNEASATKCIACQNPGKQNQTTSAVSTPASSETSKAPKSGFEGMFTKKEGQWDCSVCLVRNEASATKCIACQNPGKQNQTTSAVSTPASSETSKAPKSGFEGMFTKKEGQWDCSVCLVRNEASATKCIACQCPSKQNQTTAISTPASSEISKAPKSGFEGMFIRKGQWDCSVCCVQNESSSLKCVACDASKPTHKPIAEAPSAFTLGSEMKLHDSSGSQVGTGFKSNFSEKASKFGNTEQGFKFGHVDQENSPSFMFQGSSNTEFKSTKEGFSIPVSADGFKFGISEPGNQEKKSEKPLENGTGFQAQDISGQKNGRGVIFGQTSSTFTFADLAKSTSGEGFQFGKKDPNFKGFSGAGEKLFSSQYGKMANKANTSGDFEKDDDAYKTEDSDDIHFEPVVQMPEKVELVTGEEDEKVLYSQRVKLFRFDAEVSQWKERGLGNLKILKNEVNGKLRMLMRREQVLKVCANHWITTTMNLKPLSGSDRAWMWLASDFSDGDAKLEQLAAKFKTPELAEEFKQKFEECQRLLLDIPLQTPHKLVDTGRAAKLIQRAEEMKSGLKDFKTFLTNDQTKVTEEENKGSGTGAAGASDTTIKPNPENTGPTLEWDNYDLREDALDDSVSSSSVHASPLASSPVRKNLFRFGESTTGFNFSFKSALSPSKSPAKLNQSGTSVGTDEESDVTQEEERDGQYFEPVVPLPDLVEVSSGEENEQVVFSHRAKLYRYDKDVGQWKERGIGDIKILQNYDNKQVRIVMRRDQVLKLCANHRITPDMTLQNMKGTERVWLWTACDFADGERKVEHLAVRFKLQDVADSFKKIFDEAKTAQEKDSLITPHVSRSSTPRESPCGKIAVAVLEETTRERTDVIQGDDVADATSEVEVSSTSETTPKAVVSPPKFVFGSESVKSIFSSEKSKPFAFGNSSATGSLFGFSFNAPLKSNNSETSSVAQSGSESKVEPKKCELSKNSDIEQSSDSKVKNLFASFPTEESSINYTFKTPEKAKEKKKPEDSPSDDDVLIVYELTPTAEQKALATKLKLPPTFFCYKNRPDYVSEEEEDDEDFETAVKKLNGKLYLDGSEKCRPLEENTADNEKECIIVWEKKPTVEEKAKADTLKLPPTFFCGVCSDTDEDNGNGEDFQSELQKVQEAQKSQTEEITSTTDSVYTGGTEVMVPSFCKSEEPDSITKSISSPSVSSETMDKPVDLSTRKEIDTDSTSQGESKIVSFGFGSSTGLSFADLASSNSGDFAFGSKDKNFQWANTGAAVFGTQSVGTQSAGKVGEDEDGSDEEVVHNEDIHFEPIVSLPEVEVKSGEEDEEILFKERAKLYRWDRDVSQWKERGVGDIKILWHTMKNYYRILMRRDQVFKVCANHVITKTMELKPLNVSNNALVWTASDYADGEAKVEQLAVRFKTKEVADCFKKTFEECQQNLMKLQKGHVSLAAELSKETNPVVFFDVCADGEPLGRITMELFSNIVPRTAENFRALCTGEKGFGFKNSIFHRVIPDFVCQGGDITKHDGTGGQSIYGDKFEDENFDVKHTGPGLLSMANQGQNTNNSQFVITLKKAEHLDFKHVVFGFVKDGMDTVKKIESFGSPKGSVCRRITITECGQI
UniProt P30626, sequence (P30626 whole entry, looked up): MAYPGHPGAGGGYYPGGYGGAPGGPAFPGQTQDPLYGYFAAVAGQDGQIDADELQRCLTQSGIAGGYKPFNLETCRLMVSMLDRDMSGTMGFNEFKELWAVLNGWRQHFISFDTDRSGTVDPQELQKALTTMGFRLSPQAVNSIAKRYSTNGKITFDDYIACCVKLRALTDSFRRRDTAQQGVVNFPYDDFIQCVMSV
UniProt O95336, sequence (O95336 whole entry, looked up): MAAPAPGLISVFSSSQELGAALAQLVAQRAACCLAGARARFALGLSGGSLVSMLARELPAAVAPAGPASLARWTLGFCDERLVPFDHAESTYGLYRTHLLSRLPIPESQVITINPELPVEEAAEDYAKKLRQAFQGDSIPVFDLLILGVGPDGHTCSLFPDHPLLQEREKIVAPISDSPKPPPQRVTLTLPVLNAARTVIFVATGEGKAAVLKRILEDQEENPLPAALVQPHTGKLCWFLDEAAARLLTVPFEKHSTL

Compound in the experiment: COC(=O)C#Cc1ccccc1 [methyl 3-phenylpropiolate]
Put plainly: log2 ratio of iodoacetamide-alkyne labeling of the cysteine site, DMSO over compound (competition); higher = stronger covalent engagement of the cysteine by the compound, active = 1 or more. The following applies: 500 µM; treatment time 1 h; system: HEK293T cell lysate. The method in brief: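 HEK293T lysate (2 mg/mL) was incubated with electrophile (500 µM) or vehicle for 1 h at ambient temperature and then with iodoacetamide alkyne for 1 h. Labelled proteins were clicked to sCIP-TMT reagents, pooled, digested, enriched on streptavidin and measured by Orbitrap Eclipse LC-MS/MS with FAIMS, with FragPipe quantification. The per-cysteine log2 competition ratio is mean control-channel reporter intensity over mean compound-channel reporter intensity. Across three replicates with duplicate channels, cysteines quantified in only one replicate were excluded.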
Regarding HSPD1 C442 (UniProt P10809), the “log2 ratio of iodoacetamide-alkyne labeling” value (“log2 ratio” below) is 1.2 (active).

In the case of SEPHS1 C31 (UniProt P49903), the “log2 ratio” value was 0.175.

Regarding MBD3 C172 (UniProt O95983), the “log2 ratio” value was 0.114.

For the target ADD1 C68 (UniProt P35611), the “log2 ratio” value was 0.368.

In the case of ARF4 C62 (UniProt P18085), the “log2 ratio” value is -0.015.

Consider AKT2 C297 (UniProt P31751), for which the “log2 ratio” value is 0.698.

Regarding BCR C395 (UniProt P11274), the “log2 ratio” value is 1.17 (active).

As for UniProt P10155_C71, the “log2 ratio” value was 0.136.

As to MSH6 C1337 (UniProt P52701), the “log2 ratio” value was 0.14.

As to NSF C11 (UniProt P46459), the “log2 ratio” value was 0.206.

On to CTSB C319 (UniProt P07858), for which the “log2 ratio” value was 0.512.

For the target GMPS C631 (UniProt P49915), the “log2 ratio” value was 0.369.

As for SRI C194 (UniProt P30626), the “log2 ratio” value was -0.125.

Take RANBP2 C1335 (UniProt P49792): the “log2 ratio” value is 0.226.

For TMPO C570 (UniProt P42166), the “log2 ratio” value is 1.16 (active).

For UniProt P49459_C88, the “log2 ratio” value is 0.243.

In the case of APC C1387 (UniProt P25054), the “log2 ratio” value was 0.256.

On to CA2 C205 (UniProt P00918), for which the “log2 ratio” value is -0.11.

For the target SMC2 C326 (UniProt O95347), the “log2 ratio” value was 0.547.

For the target MAP1B C73 (UniProt P46821), the “log2 ratio” value was 0.173.

MTHFD1 C691 (UniProt P11586): the “log2 ratio” value was 0.242.

As for HNRNPA3 C196 (UniProt P51991), the “log2 ratio” value was -0.0216.

Regarding CCT3 C475 (UniProt P49368), the “log2 ratio” value is 0.185.

Regarding MFN2 C348 (UniProt O95140), the “log2 ratio” value was -0.0549.

Take LMNA C570 (UniProt P02545): the “log2 ratio” value is 0.553.

For the target OAT C306 (UniProt P04181), the “log2 ratio” value is 0.00204.

Turning to FASN C1548 (UniProt P49327), the “log2 ratio” value was -0.00359.

Take IDH3G C81 (UniProt P51553): the “log2 ratio” value was 0.412.

As to PPP2R1B C306 (UniProt P30154), the “log2 ratio” value is 0.0579.

In the case of PGLS C32 (UniProt O95336), the “log2 ratio” value was 0.724.

As to IMPDH2 C95 (UniProt P12268), the “log2 ratio” value was -0.293.

As for IDH3A C331 (UniProt P50213), the “log2 ratio” value was 0.257.

As for MPI C289 (UniProt P34949), the “log2 ratio” value is -0.0268.

Regarding ACADSB C175 (UniProt P45954), the “log2 ratio” value is 0.109.

With NT5C2 C181 (UniProt P49902), the “log2 ratio” value is 0.0722.

For FXR2 C270 (UniProt P51116), the “log2 ratio” value was 0.306.

Regarding TTK C284 (UniProt P33981), the “log2 ratio” value was 0.53.
